The source made the active and inactive calls. Calls come from the whole dose curve; as a rule, active = well fitted activation curve with a large enough effect in the repeat runs; inconclusive = weak or mixed curves; inactive = flat fitted curve, though single readings scatter.

A short description of this experiment: A CellTox Green Cytotoxicity Assay to monitor cytotoxicity in HepG2 cells - 0 hour (AID 1224882). Note: nearly all actives have a fitted effect of over 35% in size. Conditions: CellTox Green fluorescence; series mostly up to 76.8 µM. The source says: National Center for Advancing Translational Sciences [NCATS]
NIH Chemical Genomics Center [NCGC]
U.S. Environmental Protection Agency [EPA]
National Institutes of Environmental Health Sciences [NIEHS]
National Toxicology Program [NTP]
Cell-based models are critical for drug discovery. Determining the natural cytotoxic effects resulting from test compounds is an essential research activity. A CellTox Green Cytotoxicity Assay to monitor cytotoxicity in real time of continues cell culture during 40 hours of the compound treatment was used to screen Tox21 10K library compounds in HepG2 cells. CellTox Green Cytotoxicity Assay is a nonlytic, homogeneous, biofluorescent method to measure cytotoxicity in cell culture after experimental manipulation. The assay system uses a proprietary asymmetric cyanine dye that is excluded from viable cells but preferentially stains the dead cell's DNA. […] Viable cells produce no appreciable increases in fluorescence. Therefore, the fluorescence signal produced by the binding interaction with dead cell DNA is proportional to cytotoxicity.
The mixture of HepG2 cell suspension and reagents were dispensed at 600cells/6 ul/well in 1536-well tissue culture treated black solid bottom plates using a Multidrop dispenser. After the assay plates were incubated at a 37 C/5% CO2 incubator for 5 hours, 23 nL of compounds dissolved in DMSO, positive and negative controls was transferred to the assay plate by a pintool work station. The plates were incubated at 37 C for 40 hours. The fluorescence intensity were measured at 0h, 8h, 16h, 24h, 32h and 40h time points using ViewLux plate reader during compound treatment.
With `c1ccc2c(c1)ccc1c3ccccc3ccc21`, the outcome was inactive.

Take `Nc1ccc([N+](=O)[O-])c(N)c1`: the call was inactive.

`O=C1CCCC(=O)O1`: the molecule was classed as inactive.

For `CCOC(=O)c1ccc(OC(=O)CCCCCN=C(N)N)cc1`, the molecule was called inactive.

Take `Cc1ccccc1N=O`: the result was inactive.

As to `Cc1cccc2nccnc12`, the result was inactive.

Take `CN1C(C)(C)CCCC1(C)C`: the molecule was called inactive.

On to `On1nnc2ccccc21`, for which the call was inactive.

As to `Cc1ccc(S(=O)(=O)O)c(C)c1`, the call was inactive.

Regarding `Nc1ncnc(Nc2ccccc2)n1`, the molecule was classed as inactive.

On to `COC(=O)CCc1ccc(OCC(O)CNC(C)C)cc1` (stereo not given), for which the outcome was inactive.

Consider `CC(=O)NCCCCCC(=O)O`, for which the molecule was classed as inactive.

As for `CC(C)NCC(O)COc1cccc2[nH]ccc12` (stereo not given), the molecule was called inactive.

In the case of `CC(C)=O`, the molecule was called inactive.

As for `Cc1ccsc1/C=C/C1=NCCCN1C`, the outcome was inactive.

On to `Cc1ccc2c(c1)OCC(=O)CO2`, for which the molecule was called inactive.

For the molecule `O=C(CS(=O)Cc1ccco1)NC/C=C\COc1cc(CN2CCCCC2)ccn1` (stereo not given), the outcome was inactive.

In the case of `CC(=O)CCCCn1c(=O)c2c(ncn2C)n(C)c1=O`, the outcome was inactive.

Take `CCCCCCCCCC(C)=O`: the result was inactive.

Consider `BrCc1cccc(Oc2ccccc2)c1`, for which the result was inactive.

Regarding `NS(=O)(=O)c1cc2c(cc1Cl)CN(C1CCCCC1)C2=O`, the result was inactive.

As for `CC(=O)Nc1ccc(S(=O)(=O)Cl)cc1`, the molecule was classed as inactive.

With `CC(N)C(=O)OC(C)(C)Cc1ccc(Cl)cc1` (stereo not given), the molecule was classed as inactive.

Turning to `C=C(C)C(=O)OCC(C)(C)COC(=O)C(=C)C`, the molecule was classed as inactive.

`COc1ccc(-c2cc(=O)c3c(O)cc(O[C@@H]4O[C@H](CO[C@@H]5O[C@@H](C)[C@H](O)[C@@H](O)[C@H]5O)[C@@H](O)[C@H](O)[C@H]4O)cc3o2)cc1O`: the call was inactive.

Consider `COC(=O)[C@@H]1[C@H]2C[C@H]3c4[nH]c5ccccc5c4CCN3C[C@@H]2CC[C@@H]1O`, for which the molecule was called inactive.

As to `Cc1ccc2ccc(Cl)cc2n1`, the molecule was called inactive.

In the case of `CC(CN)CC(C)(C)CCN` (stereo not given), the call was inactive.

For the molecule `COC(=O)c1ccccc1C(=O)c1ccc(OCCN2CCCCC2)cc1`, the outcome was inactive.

`CCOC(=O)[C@H](CCc1ccccc1)N[C@@H](C)C(=O)N1C(=O)N(C)C[C@H]1C(=O)O`: the outcome was inactive.

For `CC(C)C(=O)OCc1cccc(OC(=O)[C@@H]2N3C(=O)[C@@H](NC(=O)Cc4ccccc4)[C@H]3SC2(C)C)c1`, the molecule was classed as inactive.

In the case of `CCCCCCCCSCC`, the molecule was classed as inactive.

`CCOc1cc(NC(C)=O)ccc1C(=O)OC`: the molecule was classed as inactive.

As for `CCCOC(OCCC)OCCC`, the result was inactive.

With `CC(C)C[C@H](NC(=O)CNC(=O)[C@H](Cc1ccc(O)cc1)NC(=O)[C@H](CO)NC(=O)[C@H](Cc1c[nH]c2ccccc12)NC(=O)[C@H](Cc1cnc[nH]1)NC(=O)[C@@H]1CCC(=O)N1)C(=O)N[C@@H](CCCN=C(N)N)C(=O)N1CCC[C@H]1C(=O)NCC(N)=O` (stereo in doubt), the molecule was classed as inactive.

With `CC(=O)Nc1cccc(C)c1`, the result was inactive.

`O=C(OCC(COC(=O)c1cccnc1)(COC(=O)c1cccnc1)COC(=O)c1cccnc1)c1cccnc1`: the result was inactive.

As to `O=C(c1ccc(O)cc1)c1ccc(O)c(O)c1O`, the outcome was inactive.

On to `CC(C)CC(=O)O`, for which the call was inactive.

For the molecule `CC(C(=O)O)c1ccc2c(c1)CC(=O)c1ccccc1S2` (stereo not given), the outcome was inactive.

Source of the values: PubChem BioAssay (Tox21).
